A selection: hits, their analogues and other compounds. The true share with any hit is near 19%.
HT1080NT lethal = qHTS for induction of synthetic lethality in tumor cells producing 2HG: qHTS for the HT-1080-NT fibrosarcoma cell line; HT-1080-NT fibrosarcoma viability, CellTiter-Glo ATP luminescence, 48 h; Potency, µM (series often up to 46.1 µM), for the others: at the top dose activity, negative = less viability, hits mostly cytotoxic; hit rate 1.6% among 360,000;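 note: NT is the 2HG producing partner of a matched IDH1 knockdown line; potency is the fitted concentration of half-maximal effect; 0% = DMSO-treated cells and -100% = media-only wells without cells; nearly all actives have a fitted effect of over 55% in size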
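HT-1080-NT fibrosarcoma cells (2HG-overproducing), 750 cells/well in RPMI with 5% FBS, dosed after 2 h and incubated 48 h at 37C. CellTiter-Glo luminescence normalized to DMSO and no-cell wells; concentration-response curves fitted and classed.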
DT40 TDP1 CPT = qHTS for Inhibitors of human tyrosyl-DNA phosphodiesterase 1 (TDP1): qHTS in cells in presence of CPT. chicken DT40 Tdp1-/-;hTDP1 cells + 20 nM CPT, ATP luminescence, 48 h. Potency, µM (series often up to 46.2 µM), for inactives: at the highest dose activity change, negative = growth inhibition, actives largely listed as inhibitors. hit rate 12% among 420,000. AID 686979, 2013; note: potency is the fitted concentration of half-maximal effect; nearly all actives have a fitted effect of over 55% in size
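Cell growth measured by CellTiter-Glo luminescence after a minimum 48 h, 37 C compound exposure with 20 nM CPT in Tdp1-knockout DT40 cells stably expressing hTDP1, seeded 400/well; qHTS titration format.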
TDP1 cell noCPT = qHTS for Inhibitors of human tyrosyl-DNA phosphodiesterase 1 (TDP1): qHTS in cells in absence of CPT | AID 686978, 2013 | DT40 Tdp1-/- hTDP1 cells, no CPT, ATP luminescence, 48 h | hit rate 15% among 420,000 | Potency, µM (titrated, usually from 46.2 µM), for inactives: top-dose activity change, negative = growth inhibition, actives largely listed as inhibitors; note: potency is the fitted concentration of half-maximal effect; nearly all actives have a fitted effect of over 55% in size
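Luminescent ATP content (CellTiter-Glo) served as the growth readout. Knockout chicken DT40 cells expressing human TDP1 were exposed to compounds without camptothecin for a minimum 48 hr at 37 °C.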
uPA surface inh = qHTS for Inhibitors of Cell Surface uPA Generation | hit rate 0.31% among 330,000 | cell surface uPA generation assay, qHTS | Potency, µM (highest dose often 38.3 µM), for the others: at the top dose activity change, negative = inhibition, hits mostly inhibitors; active = well fitted inhibition curve with a large enough effect; inconclusive = small, poorly fitted or top-dose-only effect; inactive = no such curve, though single readings can be large or run the other way; tested in mouse RAW 264.7 cells; note: potency is the fitted concentration of half-maximal effect; nearly all actives have a fitted effect of over 55% in size
IL1B secr inh = qHTS for Inhibitors of Inflammasome Signaling: IL-1-beta AlphaLISA Primary Screen; THP-1 LPS/ATP IL-1B secretion, AlphaLISA, 16 h; active compounds read low; activity change, % at 57.5 µM; hit rate 4.7% among 360,000; AID 743279, 2014; in the data active = activity change below about -50%; inconclusive = mostly about -30% to -49%
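Secreted IL-1B measured by AlphaLISA bead assay after 16 h compound exposure of THP-1 cells; compounds (final up to 57.5 uM) added 1 h before LPS (250 ng/mL) and ATP (1.25 mM) stimulation; lower signal means less secretion.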
HT1080 IDH1KD tx = qHTS for induction of synthetic lethality in tumor cells producing 2HG: qHTS for the HT-1080-IDH1KD cell line | HT-1080 IDH1 knockdown viability, ATP luminescence, 48 h | Potency, µM (top dose mostly 46.1 µM), for the others: at the top dose activity, negative = toxicity, most hits filed as cytotoxic | hit rate 2% among 360,000 | AID 686971, 2013;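 note: potency is the fitted concentration of half-maximal effect; 0% = DMSO wells and -100% = cell-free medium wells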
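% activity derives from luminescence (CellTiter-Glo), normalised to DMSO and no-cell wells. HT-1080-IDH1KD cells, 750/well, had 48 h compound exposure at 37 °C.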
* hit, by the source's call; ? = inconclusive; . = no result shown; [ ] = remark or other dose. Unless noted, calls come from the whole dose curve; as a rule, active = well fitted curve in the direction sought with a large enough effect; inconclusive = small, poorly fitted or top-dose-only effect, or another doubt; inactive = no such curve, though single readings can be large; an effect the other way counts as inactive or inconclusive. Unless noted, % is set by controls: 0 for no effect and ±100 for the full control effect.

SMILES | HT1080NT lethal | DT40 TDP1 CPT | TDP1 cell noCPT | uPA surface inh | IL1B secr inh | HT1080 IDH1KD tx
CC(C)CCNC(=O)c1onc(CSc2ccccn2)c1C(=O)NCCC(C)C | -10% | ? | ? | 26% | 1 | -13%
COc1cccc(-c2cnc3c(NC(C)=O)cc(-c4ccc(OC)c(OC)c4)cn23)c1 | ? | 10µM* | 15µM* | . | ? | ?
COC(=O)CC1Oc2ccccc2-n2cc(-c3ccc(F)cc3)nc21 (stereo not given) | . | 9.2µM* | 8.2µM* | . | . | .
Cn1c(=NC(=O)CS(=O)(=O)c2ccccc2)sc2cc(F)ccc21 | -1% | ? | ? | . | 27 | -2%
Cc1ccc(S(=O)(=O)NNC(=O)C2Cc3c(ccc4ccccc34)O2)cc1 (stereo not given) | ? | ? | 23µM* | -2% | 49 | -23%
CCC(=O)Nc1cc2c(C)cc(=O)oc2cc1C | 10% | 6% | 2% | -4% | 17 | 15%
Cc1cc2nc(-c3ccc(Br)cc3)cc(C(F)(F)F)n2n1 | . | 6% | -22% | . | . | .
COC(=O)[C@]12CCCCC=C1N(Cc1ccc3c(c1)OCO3)C(=O)[C@H](CC(=O)NCc1cccc(C(F)(F)F)c1)C2 | ? | ? | ? | . | -18 | ?
CN(c1cccc(NC(=O)c2ccc(N(C)S(=O)(=O)c3ccccc3)cc2)c1)S(C)(=O)=O | -16% | 21µM* | ? | ? | -12 | ?
COc1ccc(NC(=O)CSC2CC(=O)N(c3ccc4c(c3)OCCO4)C2=O)cc1 (stereo not given) | 0% | 21µM* | 23µM* | -2% | 21 | -9%
CCOC(=O)c1ccc(N2C(=O)c3[nH]nc(-c4ccc(C)cc4)c3C2c2cccs2)cc1 (stereo not given) | . | 16µM* | 16µM* | . | . | .
CCOc1ccc(S(=O)(=O)Nc2ccc(C(=O)N3CCCC3)cc2)cc1 | 0% | -10% | -3% | 0% | -10 | -2%
CCN1CCN(c2ccc(Nc3ccnc4ccccc34)cc2)CC1 | -43% | 12µM* | 5.8µM* | ? | -1 | ?
O=C(NCc1ccccc1F)C(c1ccccc1)c1ccccc1 | 10% | -9% | -6% | -30% | ? | 12%
CCOC1=C2[C@@H](CN(S(=O)(=O)c3ccc(C)cc3)[C@H]2c2ccc(Cl)cc2)[C@H]2C(=O)N(c3ccccc3)C(=O)[C@H]2C1 | 20% | -27% | ? | . | 16 | 23%
Cc1ccc(SCCC(=O)N/N=C/c2ccccc2O)cc1 | -30% | 0.65µM* | 1.3µM* | -4% | 144 | ?
Cc1ccc2nc(-c3cccs3)c(Nc3c(C)cccc3C)n2c1 | . | 23µM* | 26µM* | . | . | .
Cc1cc(C)nc(NC(=O)/C=C/c2cccs2)c1 | 3% | -12% | -3% | -25% | ? | -2%
CC(=C/c1ccccc1)/C=N/NC(=O)c1cnccn1 | 11% | -22% | -1% | -9% | -2 | 4%
CC(C)=NOc1nc(NC(=O)NS(=O)(=O)c2ccccc2Cl)nc(N(C)C)n1 | 9% | 6% | -16% | -5% | 20 | 14%
Cc1ccc(Nc2nc(-c3c(C)nc4ncccn34)cs2)cc1 | 0.18µM* | 0.018µM* | 0.0065µM* | -11% | -98* | ?
Cc1ccc(-c2nnc(Nc3ccc(O)cc3)c3ccccc23)cc1S(=O)(=O)NC(C)(C)CO | . | 16µM* | 8.2µM* | . | . | .
CNC[C@H]1OCc2ccccc2-c2ccccc2C(=O)N([C@H](C)CO)C[C@H]1C | 2% | -3% | 2% | . | 7 | -3%
Nc1cc2c3c(cccc3c1)C(=O)N(CCN1CCCC1)C2=O | 21µM* | 0.73µM* | 1.2µM* | -20% | -99* | ?
O=C(Nc1cc(C(=O)N2CCN(CCO)CC2)c2c(c1)ncn2C1CCCC1)c1ccccc1 | . | 18% | -10% | . | . | .
SMILES | HT1080NT lethal | DT40 TDP1 CPT | TDP1 cell noCPT | uPA surface inh | IL1B secr inh | HT1080 IDH1KD tx
CN(Cc1cnn(C)c1)S(=O)(=O)c1cccc([N+](=O)[O-])c1 | 0% | 0% | -8% | -2% | 0 | 8%
C=CCOc1ccc(Br)cc1CNC(C)(C)CO | -7% | -2% | -13% | 5% | -7 | 11%
Cc1cc(C)n(-c2ccc3cccc(NS(C)(=O)=O)c3n2)n1 | ? | 5.2µM* | 5.8µM* | -7% | 214 | ?
O=C(c1cc2ccccc2oc1=O)N(Cc1ccco1)Cc1cccs1 | 6% | 21µM* | ? | . | -25 | 1%
C(=N\Nc1nc(Nc2ccccc2)nc(N2CCOCC2)n1)/c1c[nH]c2ccccc12 | ? | 12µM* | 8.2µM* | -9% | -81* | ?
CCOc1ccc(N2C(=O)CC(N)C2=O)cc1 (stereo not given) | 1% | 1.8µM* | 2.6µM* | -12% | 11 | -6%
CC(C)=CCNc1ncnc2c1c(C#N)cn2C1OC(CO)C(O)C1O (stereo not given) | -5% | 5.8µM* | 4.1µM* | -8% | 4 | -16%
COc1ccc(NC(=O)C(C)N=C2NS(=O)(=O)c3ccccc32)cc1S(N)(=O)=O (stereo not given) | 9%[9.24 µM] | 5% | 12% | -29% | -8 | 8%
O=C(NC(Cc1ccccc1)C(=O)N1CCN(c2ccc(F)cc2)CC1)c1ccccc1 (stereo not given) | 3% | ? | 26µM* | . | 7 | 0%
Cc1cccc(C)c1OCC(O)CN (stereo not given) | 6% | -2% | -13% | 2% | -59* | 11%
COc1ccc(-c2cc(C(=O)N/N=C(\C)c3cccnc3)c3ccccc3n2)c(OC)c1 | -1% | 10µM* | 13µM* | ? | -1 | 4%
CC(=O)Nc1ccc2cnn(C(C)=O)c2c1 | 0% | -12% | -28% | . | 10 | 3%
COc1ccc(-n2c(=O)c(-c3cn(C)c4ccccc34)nc3cncnc32)cc1 | . | 1% | -10% | . | . | .
O=C(C#Cc1ccccc1)Nc1cccc(F)c1 | ? | 4.1µM* | 5.8µM* | -16% | -106* | 3.7µM*

Bioassay records from PubChem BioAssay.
